# Screens deposited in PubChem BioAssay by National Center for Advancing Translational Sciences (NCATS).
# An excerpt weighted towards active compounds, which were near 2.4% of everything screened.
# D2 antag: antagonists of human D2 dopamine receptor | P14416 | HEK293 TREx D2 cells, calcium flux, dopamine EC80 | inhibition, % at 10 µM | actives 2% (n = 340,000) | AID 485344; in the data active = inhibition above about 30%; inactive = below that, where a call was filed; note: 0% is about no effect
# Target sequence (P14416 whole entry, looked up): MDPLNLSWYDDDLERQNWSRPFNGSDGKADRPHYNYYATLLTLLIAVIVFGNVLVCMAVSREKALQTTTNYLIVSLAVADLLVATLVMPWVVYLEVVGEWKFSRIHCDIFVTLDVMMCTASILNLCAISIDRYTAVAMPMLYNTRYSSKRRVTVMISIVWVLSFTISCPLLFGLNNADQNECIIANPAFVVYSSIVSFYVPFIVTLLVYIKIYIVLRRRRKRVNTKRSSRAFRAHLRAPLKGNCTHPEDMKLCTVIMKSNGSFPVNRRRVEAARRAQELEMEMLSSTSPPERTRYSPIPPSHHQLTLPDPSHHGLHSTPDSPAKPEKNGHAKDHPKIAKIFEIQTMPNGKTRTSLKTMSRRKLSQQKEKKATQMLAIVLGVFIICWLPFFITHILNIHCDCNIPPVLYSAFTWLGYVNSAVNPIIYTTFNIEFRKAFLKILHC
#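 Overnight-induced (tetracycline, 30 C) HEK293 T-REx cells carrying force-coupled D2 receive a no-wash calcium dye, then compound, then EC80 dopamine at 180 s; signals are read kinetically throughout.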
# D2 PAM-1: D2 dopamine receptor (human) potentiation; HEK293 T-REx D2, calcium flux, EC20 dopamine potentiation; potentiation, % at 10 µM; actives 0.34% (n = 340,000); AID 485347;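 active = potentiation over 3 SD above the plate norm, cut at about 30% in these data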; note: 0% is about no effect
#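 Tetracycline-induced HEK293 T-REx cells force-coupled to calcium signalling expressed D2; compounds were pin-added after a 10 s baseline, read kinetically 180 s, then an EC20 dopamine challenge followed with a further 180 s calcium read.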
# D2 ag-1: agonists of human D2 dopamine receptor; P14416; HEK293 T-REx D2 cells, calcium flux agonist mode; activation, % at 2 µM; actives 0.53% (n = 340,000);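 active = activation over 3 SD above normal in the single-dose calcium agonist read, cut at about 30% in these data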; note: 0% is about no effect
#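 Agonism scored from kinetic calcium signal (1 read/sec, 180 s) following compound pin transfer, after a 10 s baseline. Cells: HEK293 Trex line expressing inducible D2 receptor coupled to calcium, dye-loaded after overnight culture at 30 C.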
# D2 ag-2: human D2 receptor agonism in beta-arrestin assay | actives 0.084% (n = 360,000) | activation, % (test concentration not listed) | AID 624465 | DiscoveRx PathHunter D2 beta-arrestin, luminescence, 90 min; 100% = 57 uM dopamine signal | P14416; in the data active = activation above about 40%; inconclusive = between about 15% and that limit
#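 DiscoveRx PathHunter D2 beta-arrestin cells (2,100/well) attached overnight, then compound-stimulated 90 min at 37 C in HBSS/10 mM HEPES/0.1% Tween-20 buffer; beta-galactosidase complementation read by luminescence after 1 h at ambient temperature. Dopamine 57 uM final (EC100) as control.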
# D2 PAM-2: positive allosteric modulators of human D2 dopamine receptor. P14416. DiscoveRx D2 beta-arrestin cells, luminescence, 90 min; 100% = 57 uM dopamine signal. potentiation, % (concentration not given with the values). actives 0.23% (n = 360,000). AID 624464; in the data active = potentiation above about 50%; inconclusive = mostly about 30% to 49%
#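 PathHunter beta-arrestin assay in DiscoveRx D2 cells. Compounds were added with an EC20 of dopamine (50 nM final) for 90 min at 37 deg C. Luminescence was read 1 h after detection reagent, with 57 uM dopamine as the EC100 control.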
# Starred values were filed as active, the others as inactive; ? = inconclusive; . = no result given.
SMILES,D2 antag,D2 PAM-1,D2 ag-1,D2 ag-2,D2 PAM-2
CC12CCC(=O)N1C(C(=O)N1CCN(c3ccccc3)CC1)CS2 (configuration not stated),19.4,-9.0,0.9,2.3,-4.8
Cc1ccc(Cn2c(C)c3cnn(CC(=O)N4CCN(c5cc(C)ccc5C)CC4)c(=O)c3c2C)cc1,.,-0.3,1.7,.,.
CC(=O)c1ccc(S(=O)(=O)Nc2ccc(-c3cn4c(C)csc4n3)cc2)cc1,.,13.1,.,.,.
COc1ccc2c(n1)Sc1nc3ccccc3nc1N2,49.4*,-4.8,92.2*,3.9,1.7
O=C(NCCCN1CCN(c2ccccc2F)CC1)c1ccc2nc(N3CCCCC3)sc2c1,.,-12.9,.,.,.
CCCOc1ccc(C2c3c(oc4ccccc4c3=O)C(=O)N2CCCN2CCOCC2)cc1 (configuration not stated),36.0*,-3.3,1.4,-1.9,2.7
NC[C@H]1O[C@H](O[C@H]2[C@H](O)[C@@H](O[C@H]3O[C@H](CO)[C@@H](O)[C@H](N)[C@H]3O)[C@H](N)C[C@@H]2N)[C@H](N)C[C@@H]1O,36.9*,-3.5,1.9,-1.8,5.9
COc1cccc(C(=O)Nc2ccc(Cl)c(-c3nc4ccccc4[nH]3)c2)c1,.,2.3,-2.1,.,.
Cc1cccc(N=C(N2CCOCC2)P(=O)(N2CCOCC2)N2CCOCC2)c1,10.6,64.9*,0.3,-2.0,-11.4
Cc1cc(=O)oc2cc(OCC(=O)NC3CCCC3)ccc12,-23.6,30.6*,-0.2,1.4,-2.5
COC(=O)c1cc(S(=O)(=O)n2nc(C)c(Br)c2C)c(Cl)cc1Cl,-10.4,4.0,-0.6,-2.0,53.5*
CCOc1ccccc1NC(=O)Cn1c(=O)n(-c2ccc(F)cc2)c(=O)c2c3c(sc21)CN(C(C)=O)CC3,.,.,0.2,.,.
Cc1cc2nc3c(=O)n(C4CCCCC4)c(=O)[nH]c3nc2cc1N,-27.6,-4.4,61.4*,5.4,9.3
N#C/C(=C/c1ccc(N2CCOCC2)o1)C(=O)NC1CCCCC1,5.0,4.7,17.7,-19.2,-17.1
CC(Sc1nnc(-c2cccnc2)n1N)C(=O)N1CCOCC1 (configuration not stated),7.5,-8.7,0.5,0.1,-8.1
O=C(O)[C@H]1CCCC[C@H]1C(=O)NCCc1ccccc1,44.8*,-2.9,-0.6,-1.0,-1.5
COc1cc(C(=O)ON=C2C3CC4CC(C3)CC2C4)cc(OC)c1OC,-16.0,3.0,-1.0,44.8*,17.9
CCC1ON(c2ccccc2)C2c3nc4ccccc4n3CC12 (configuration not stated),36.2*,15.5,0.3,-0.1,-7.5
CCCN1CCN(C(=O)CCc2nnc3ccc(N4CCN(c5cccc(OC)c5)CC4)nn23)CC1,31.8*,-5.2,-0.6,-6.0,-4.3
CC(=O)Nc1ccc(S(=O)(=O)Nc2ccc(F)c([N+](=O)[O-])c2)cc1,43.0*,-13.7,1.5,-8.6,1.0
COc1cc(C(=O)Nc2ccc3oc(-c4ccc(C)c(Br)c4)nc3c2)cc(OC)c1OC,.,-3.5,0.2,.,.
Cc1ccc(NC(=O)Cn2c(=O)n(Cc3nc(C)no3)c(=O)c3cc4c(cc32)OCO4)c(Cl)c1,.,-2.4,0.1,.,.
O=c1[nH]c(SCc2ccc(Br)cc2)nc2c1CCCC2,.,0.0,0.1,.,.
O=C(O)COc1ccccc1-c1nc(-c2ccccc2)c(-c2ccccc2)[nH]1,-1.7,8.5,-0.2,7.9,7.0
O=C(COc1ccccc1)NCC(c1ccc(Cl)cc1)N1CCCCC1 (configuration not stated),.,-20.6,-1.8,.,.
SMILES,D2 antag,D2 PAM-1,D2 ag-1,D2 ag-2,D2 PAM-2
S=c1[nH]nc(-c2ccco2)n1Cc1ccccc1,5.9,11.0,-2.4,0.4,-10.2
Cc1ccc(OCC(O)CN2CCN(CCO)CC2)c(C)c1 (configuration not stated),-7.9,-0.9,2.0,-0.9,-2.9
CC(=O)OC1CC2(C)/C(=N\O)CCC2C2CCc3cc(O)ccc3C12 (configuration not stated),.,.,.,41.5*,4.8
COc1ccc2c(c1)C(C)CC(C)(C)N2C(=O)CSc1nc2ccccc2s1 (configuration not stated),14.3,-6.3,-0.4,-4.1,17.2
CC(C)NC(=O)CN(Cc1ccc2c(c1)OCO2)C(=O)CCC(=O)Nc1ccccn1,43.2*,8.8,0.3,-1.1,1.5
Cc1cc(C)nc(Nc2n[nH]c(Cc3ccccc3)n2)n1,0.1,-2.4,44.8*,.,.
Fc1ccc(CNc2cnccn2)cc1,-16.5,5.1,0.3,-1.2,-3.6
O=C(Nc1nnc(S(=O)(=O)N2CCc3ccccc32)s1)c1cccc(Cl)c1,.,-7.3,-0.8,.,.
CCC(=O)NC1CC2CCCC(C1)N2Cc1ccc(C)cc1 (configuration not stated),93.4*,-29.7,-0.2,-2.7,-77.5
Cc1ccc(N2CCN(CC(O)COC3CCCCC3)CC2)cc1 (configuration not stated),63.4*,-26.2,0.2,-3.1,-16.4
CCCCN1C(=O)c2ccc(C(=O)N(C)CC(=O)Nc3ccc(OCC)c(OCC)c3)cc2C1=O,.,.,.,-4.8,-12.7
C=CCc1cc(Cl)ccc1OCCNCCN1CCOCC1,-30.8,-23.9,-0.3,-1.5,-10.4
Cc1cccc(NC(=O)Cn2cc(C(=O)C3CCCCC3)c3ccccc32)c1C,.,7.9,0.7,.,.
O=C(NCCc1ccccc1)C1CCN(S(=O)(=O)c2cccc3nsnc23)CC1,-14.4,2.1,-1.3,-0.7,-19.5
CCC(C)NC(=O)CSc1nc2cc3c(cc2c(=O)n1Cc1ccc(C(=O)NCCc2ccc(OC)c(OC)c2)cc1)OCO3 (configuration not stated),.,-11.8,-0.1,.,.
COc1ccccc1N1CCN(CC(=O)N2N=CCC2c2ccccc2)CC1 (configuration not stated),41.7*,-17.8,-0.3,-9.9,-22.5
Cc1ccc(S(=O)(=O)N(C)C)cc1NC(=O)CN1CCCC1,-20.8,-26.8,-0.3,2.9,-21.9
COC(=O)c1c(NC(=O)C(C)C)sc2c1C(C(=O)OC)CC2 (configuration not stated),0.4,47.4*,0.0,-2.6,-6.6
O=C(Nc1cc(Cl)ccc1Cl)c1cc(S(=O)(=O)NCCc2ccccc2)ccc1F,.,-8.2,-0.3,.,.
CCCCn1c(SCC(=O)c2ccc(OCC)cc2)nc2cc(S(N)(=O)=O)ccc21,44.7*,14.3,0.1,-1.2,-4.2
COc1ccc(NC(=O)C2CCN(C(=O)c3sc4nc[nH]c(=O)c4c3C)CC2)c(OC)c1,.,-11.5,1.4,.,.
CCC(C(=O)Nc1cc(Cl)ccc1OC)c1ccccc1 (configuration not stated),3.9,10.9,-0.2,-3.6,-9.2
CCCSc1nnc2n(C)c(=O)c3c4c(sc3n12)CCC4,40.1*,12.9,3.6,-6.2,11.4
CCN(CC)CCCCN1c2ccccc2Sc2ccccc21,47.1*,-20.1,-0.3,-4.6,-20.3
Cc1cc(C)c2[nH]c(=O)c(C(c3nnnn3CC3CCCO3)N3CCC(C)CC3)cc2c1 (configuration not stated),37.3*,0.9,-0.1,-1.9,-25.6
